# In the supplement of paper PMC5407854, “Inhibitor of ppGalNAc-T3-mediated O-glycosylation blocks cancer cell invasiveness and lowers FGF23 levels” (eLife, 2017):
# Whole data set: some 1,700 compounds, median “T3 sensor activation Q score (MG/GFP ratio z-score vs DMSO controls)” near 0.25, cut for the highest 2% near 1.9. Only a selection was taken, and the highest values are over-represented in it overall.
# System: ppGalNAc-T3 sensor
# Experiment: T3 sensor activation Q score (MG/GFP ratio z-score vs DMSO controls) (SD units); higher = more sensor activation (inhibition of ppGalNAc-T3 glycosylation)
# Settings: HEK293 sensor cells; 10 µM; 6 h
# Procedure: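 Cells were treated with compound at 10 uM for 6 h, then MG/GFP ratio was read by flow cytometry (10,000 cells per well, duplicate wells). Q = (R - R_neg)/SD_neg relative to DMSO vehicle controls; the signal rises when the glycosyltransferase is inhibited.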
row,SMILES,T3 sensor activation Q score
1,CCOC(=O)c1ccc2[nH]c(-c3ccc(S(=O)(=O)F)cc3)cc(=O)c2c1,0.95
2,CC12CCC3C(CC=C4CC(O)CCC43C)C1C/C(=C\N1CCCC1)C2=O (stereo not given),1.9
3,COc1ccc2c(c1)NP(=S)(Oc1ccccc1)N2 (stereo not given),-0.15
4,NC(=S)c1cn([C@@H]2O[C@H](CO)[C@@H](O)[C@H]2O)c2ncnc(N)c12,4.95
5,Nc1nc(N)c2cnnn2n1,0.5
6,CN1C(=O)CC[C@@]2(C)C1=CC[C@@H]1[C@@H]2CC[C@@]2(C)[C@H]1CC[C@]2(C)O,0.4
7,O=C(NC(=O)c1c(F)cccc1F)Nc1cc(Cl)c(F)c(Cl)c1F,-0.65
8,CC12CCC3C(CCC4Cc5[nH]c6ccccc6c5CC43C)C1CCC2O (stereo not given),0.6
9,CC[C@@]1(O)C(=O)OCc2c1cc1n(c2=O)Cc2cc3ccccc3nc2-1,-1.75
10,Oc1cccc2nc3ccccc3nc12,-0.35
11,CC(CC(C#N)(c1ccccc1)c1ccccc1)N1CCCCC1 (stereo not given),0.05
12,CCC1CCC(C)N(N=O)C1 (stereo not given),1.05
13,C1CC2NCCC3NCCC(N1)N32 (stereo not given),-0.95
14,c1ccc2c(c1)Sc1ccccc1N2CC1CN2CCC1CC2 (stereo not given),-0.15
15,O=c1cccc2n1C[C@H]1C[C@@H]2CN2CCCC[C@@H]12,0.2
16,O=C1N(c2nncs2)CCN1[N+](=O)[O-],2.65
17,Cn1cc(C=O)c2nccnc21,-1.5
18,C[C@H]1CC[C@@]2(C)[C@@H](CC[C@@H]3[C@@H]2CC[C@]2(C)[C@@H](O)CC[C@@H]32)C1,3
19,C=CCNC(=S)Nc1ccc(OC(=O)Nc2ccc(Cl)c(Cl)c2)cc1,0.4
20,c1ccc2nc(OCCN3CC3)ccc2c1,1
21,O=C(OC1CCCCC1)c1ccccc1C(=O)OC1CCCCC1,0.2
22,CC1(C)CC(=O)CC(C)(C)N1O,-1.9
23,CC(=O)Nc1cc([As](=O)(O)O)ccc1O,1.4
24,CN1C2c3ccccc3C3C4c5ccccc5C(C31)C(C2[N+](=O)[O-])N4C (stereo not given),1.1
25,FCCN(CCF)c1cccc(Cl)c1,1.9
